The structures appear in SMILES notation. ± gives the standard deviation of the averaged measurements.

The record followed here is the supplement of paper PMC7156485.
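Also: TDF denotes transformed human dermal fibroblasts of mesenchymal origin.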

In the assay the test system is TDF. Nature of the assay: cell number relative to DMSO (% of DMSO); higher = more cells (less growth inhibition / toxicity). Particulars: concentration: 10 µM; 24 h. In short, it runs like this: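 Compounds were applied at 10 µM for 24 h at 37 °C, in triplicate, to HCC1569 and TDF cells. The cells were then fixed and stained for H1.0, and nuclei were counterstained with DAPI. Nuclear H1.0 intensity or cell number is reported relative to the plate control as a percent, taking the median of replicates. Smoothing for positional effects was applied to HCC1569 values only.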
On to `CCC=CCC=CCC=CCC=CCC=CCCCC(=O)O` [Eicosapentaenoic acid], for which the cell number worked out at 103.8 ± 0.71.

In the case of `NCC1OC(OC2C(CO)OC(OC3C(O)C(N)CC(N)C3OC3OC(CN)C(O)C(O)C3N)C2O)C(N)C(O)C1O` (stereo not drawn) [Neomycin], the cell number amounted to 93.4 ± 5.1.

Compound `CCCCCC(O)C=CC1C(O)CC(O)C1CC=CCCCC(=O)O` (stereo not drawn) [8-Epi-prostaglandin F2a] yielded a cell number of 110.

`CCOC(=O)[C@H](CCc1ccccc1)N[C@@H](C)C(=O)N1C(=O)N(C)C[C@H]1C(=O)O.Cl`: the cell number was 99.6.

With `C[Se]CCC(N)C(=O)O` (stereo not drawn) [Selenomethionine], the cell number was determined as 94.

The compound `CCCCCCCCCCCCCCCCC(=O)O` [Heptadecanoic acid] gave a cell number of 94.9.

On to `CC1CCC2(C(=O)O)CCC3(C)C(=CCC4C5(C)CC(O)C(O)C(C)(CO)C5CCC43C)C2C1C` (stereo not drawn) [Asiatic acid], for which the cell number was found to be 99.6.

With `CCCCOc1ccc(-c2cncc(C(=O)NCc3cccnc3N3CCOCC3)c2)cc1Cl`, the cell number was 104.

Compound `Nc1ccc(O)c(C(=O)O)c1` [5-Aminosalicylic acid] displayed a cell number of 103.

Turning to `NC(=O)OCC(COC(N)=O)c1ccccc1` [Felbamate], the cell number came to 109 ± 1.2.

The compound `CCN1CCN(c2cc3c(cc2F)c(=O)c(C(=O)O)cn3C2CC2)CC1` [Enrofloxacin] had a cell number of 106.

`O=C1CCc2c(ccc3ccccc23)O1` [1,2-dihydro-3H-benzo[f]chromen-3-one] had a cell number of 101.

`CN1CCCC1c1cccnc1` (single isomer, unassigned; (-)) [(-)-Nicotine]: the cell number stood at 114.

For the compound `COC(C)(C)CCCC(C)CC=CC(C)=CC(=O)O` (stereo not drawn) [Methoprene acid], the cell number was found to be 91.9.

The compound `O=C(NC(Cc1cc(=O)[nH]c2ccccc12)C(=O)O)c1ccc(Cl)cc1` (stereo not drawn) [Rebamipide] returned a cell number of 99.7.

Compound `COC(=O)C(c1ccccc1Cl)N1CCc2sccc2C1` (stereo not drawn) [Clopidogrel] registered a cell number of 79.7.

`NC(CS(=O)O)C(=O)O` [L-Cysteinesulfinic Acid] registered a cell number of 113.

`CN=C(NC#N)NCCSCc1nc[nH]c1C` [Cimetidine] registered a cell number of 100 ± 12.

In turn, `O=C(O)CCC(=O)c1ccc(-c2ccccc2)cc1` [Fenbufen] had a cell number of 103.

`CC(=O)N[C@@H](CS)C(N)=O` came in with a cell number of 93.6.

The compound `Nc1ccc(C(=O)O)c(O)c1` [4-Aminosalicylic acid] gave a cell number of 98.2.

`CN(C)CCOC(c1ccccc1)c1ccccc1.Cl` [Diphenhydramine.HCl] displayed a cell number of 103.

Compound `C=C(C)C1CCC2(CO)CCC3(C)C(CCC4C5(C)CCC(O)C(C)(C)C5CCC43C)C12` (stereo not drawn) [Betulin] gave a cell number of 99.2.

Compound `O=C(CCCCCCC(=O)Nc1ccccc1)NO` yielded a cell number of 95.7.

In the case of `CC(CCC(=O)NCCS(=O)(=O)O)C1CCC2C3C(O)CC4CC(O)CCC4(C)C3CC(O)C12C` (stereo not drawn) [Taurocholic acid], the cell number amounted to 104.

Compound `CCCNCC(O)COc1ccccc1C(=O)CCc1ccccc1.Cl` [(S)-(-)-propafenone hydrochloride] displayed a cell number of 104.

Compound `NC(CO)(CO)CO.O=C(c1ccccc1)c1ccc2n1CCC2C(=O)O` (stereo not drawn) [Ketorolac tris salt] came in with a cell number of 111.

`CC1CN(c2c(F)c(N)c3c(=O)c(C(=O)O)cn(C4CC4)c3c2F)CC(C)N1` (stereo not drawn) [Sparfloxacin] registered a cell number of 103.

Compound `C#Cc1cccc(Nc2ncnc3cc(OCCOC)c(OCCOC)cc23)c1` [Erlotinib] displayed a cell number of 94.5 ± 3.9.

On to `CCCCCC=CC=CC(O)CCCCCCCC(=O)O` (racemic), for which the cell number was determined as 96.8.

On to `COc1cc(/C=C/C(=O)CC(=O)/C=C/c2ccc(O)cc2)ccc1O`, for which the cell number turned out to be 66.7.

Consider `CCCCCC=CCC=CCC1OC1CC=CCCCC(=O)O` (stereo not drawn) [8,9-Epoxyeicosatrienoic acid], for which the cell number was 101.

In the case of `Nc1[nH]nc2nc3ccccc3nc12`, the cell number was 104.

As to `CCCC(CCC)C(=O)[O-].[Na+]` [Valproic acid sodium], the cell number is 119.

Regarding `COc1cc2c3cc1Oc1c(OC)c(OC)cc4c1C(Cc1ccc(O)c(c1)Oc1ccc(cc1)CC3N(C)CC2)N(C)CC4.Cl.Cl` (stereo not drawn), the cell number is 92.2.

Regarding `NCCCC(O)(P(=O)([O-])O)P(=O)(O)O` [Alendronate], the cell number was determined as 102.

In turn, `O=C(C=Cc1ccc(O)c(O)c1)OC(Cc1ccc(O)c(O)c1)C(=O)O` (stereo not drawn) [Rosmarinic acid] registered a cell number of 101 ± 6.3.

In the case of `CCCCCCCCC=CCCCCCCCCC(=O)O` [10(Z)-Nonadecenoic acid], the cell number came out at 94.1.
